Assay results published in PMC3218832.

Tests used:
Experiment in all cases: protein binding microarray; high values mean tight binding
Details in all cases: dsDNA, one strand shown
RELARELA (p65 homodimer) = RELARELA (p65 homodimer) (Homo sapiens, UniProt Q04206 1-307)
p50p50 homodimer = p50p50 homodimer (Homo sapiens, UniProt P19838 7-356)
p52p52 homodimer = target: T1, p52p52 homodimer (Homo sapiens, UniProt Q00653 4-332)
T1 sequence: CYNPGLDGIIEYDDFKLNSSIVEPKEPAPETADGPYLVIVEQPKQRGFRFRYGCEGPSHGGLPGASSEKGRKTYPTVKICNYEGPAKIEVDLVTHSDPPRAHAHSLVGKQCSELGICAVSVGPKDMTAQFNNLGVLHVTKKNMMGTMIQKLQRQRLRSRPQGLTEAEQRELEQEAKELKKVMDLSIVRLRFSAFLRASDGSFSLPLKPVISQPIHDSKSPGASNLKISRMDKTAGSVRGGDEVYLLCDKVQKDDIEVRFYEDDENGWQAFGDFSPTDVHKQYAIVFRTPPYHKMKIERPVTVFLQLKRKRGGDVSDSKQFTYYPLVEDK

[1] = target: RELA (p65) subunit of heterodimer;p50 subunit (Homo sapiens;Homo sapiens, UniProt Q04206;P19838 1-307;7-356)
[2] = target: RELA (p65) subunit of heterodimer;p52 subunit (Homo sapiens;Homo sapiens, UniProt Q04206;Q00653 1-307;4-332)
RELB subunit;p50 subunit = RELB subunit;p50 subunit (Homo sapiens;Homo sapiens, UniProt Q01201;P19838 120-401;7-356)
RELB subunit;p52 subunit = target: T2, RELB subunit;p52 subunit (Homo sapiens;Homo sapiens, UniProt Q01201;Q00653 120-401;4-332)
T2 sequence 1: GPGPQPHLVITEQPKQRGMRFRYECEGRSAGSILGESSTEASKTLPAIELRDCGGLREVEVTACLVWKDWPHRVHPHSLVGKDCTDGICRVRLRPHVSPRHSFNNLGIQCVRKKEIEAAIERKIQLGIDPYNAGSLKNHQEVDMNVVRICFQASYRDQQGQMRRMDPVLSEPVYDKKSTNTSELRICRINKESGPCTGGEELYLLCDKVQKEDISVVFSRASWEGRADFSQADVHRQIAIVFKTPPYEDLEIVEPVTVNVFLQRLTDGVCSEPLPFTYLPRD
T2 sequence 2: T1 sequence

[3] = target: C-Rel subunit;p50 subunit (Homo sapiens;Homo sapiens, UniProt Q04864;P19838 1-285;7-356)
[4] = target: T3, C-Rel subunit;p52 subunit (Homo sapiens;Homo sapiens, UniProt Q04864;Q00653 1-285;4-332)
T3 sequence 1: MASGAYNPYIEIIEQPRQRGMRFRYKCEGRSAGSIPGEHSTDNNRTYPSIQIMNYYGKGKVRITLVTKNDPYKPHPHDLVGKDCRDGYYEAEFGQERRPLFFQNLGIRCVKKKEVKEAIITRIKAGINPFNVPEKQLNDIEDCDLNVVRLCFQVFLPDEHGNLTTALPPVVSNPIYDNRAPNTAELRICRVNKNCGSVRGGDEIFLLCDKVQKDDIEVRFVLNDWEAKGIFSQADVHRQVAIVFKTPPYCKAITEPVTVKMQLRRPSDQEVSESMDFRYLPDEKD
T3 sequence 2: T1 sequence

Chain of p50p50 homodimer (P19838 7-356): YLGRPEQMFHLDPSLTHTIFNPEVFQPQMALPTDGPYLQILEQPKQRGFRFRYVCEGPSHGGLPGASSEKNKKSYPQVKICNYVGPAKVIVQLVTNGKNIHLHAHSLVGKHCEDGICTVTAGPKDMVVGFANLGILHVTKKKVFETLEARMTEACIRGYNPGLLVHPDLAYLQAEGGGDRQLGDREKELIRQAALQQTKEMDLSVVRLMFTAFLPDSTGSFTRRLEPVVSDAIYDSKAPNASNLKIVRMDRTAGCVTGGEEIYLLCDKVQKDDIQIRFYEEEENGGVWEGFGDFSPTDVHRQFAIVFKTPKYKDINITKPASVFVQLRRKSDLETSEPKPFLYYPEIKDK
Chain of RELARELA (p65 homodimer) (Q04206 1-307): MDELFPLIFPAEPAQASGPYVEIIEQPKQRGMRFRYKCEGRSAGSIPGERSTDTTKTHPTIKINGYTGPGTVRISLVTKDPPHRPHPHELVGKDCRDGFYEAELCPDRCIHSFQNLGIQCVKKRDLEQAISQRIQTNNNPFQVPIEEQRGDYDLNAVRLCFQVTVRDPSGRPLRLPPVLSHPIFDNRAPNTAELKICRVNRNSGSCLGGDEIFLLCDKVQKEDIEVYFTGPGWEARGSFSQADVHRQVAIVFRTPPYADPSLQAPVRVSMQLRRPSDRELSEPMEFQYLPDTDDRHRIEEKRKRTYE
Chain of RELA (p65) subunit of heterodimer;p50 subunit (Q04206 1-307, chain 1 of 2): as the sequence (Q04206 1-307) above
Chain of RELA (p65) subunit of heterodimer;p50 subunit (P19838 7-356, chain 2 of 2): as the sequence (P19838 7-356) above

Sequence	binding signal (RELARELA (p65 homodimer))	binding signal (p50p50 homodimer)	binding signal (p52p52 homodimer)	binding signal [1]	binding signal [2]	binding signal (RELB subunit;p50 subunit)	binding signal (RELB subunit;p52 subunit)	binding signal [3]	binding signal [4]
AGGTTCGCCCT	-0.645 z-score	-1.28 z-score	-0.726 z-score	-0.876 z-score	-0.838 z-score	-0.727 z-score	-0.728 z-score	-1.03 z-score	-0.838 z-score
CAGTAGCTCCT	-0.468 z-score	-1.98 z-score	-0.806 z-score	-1.09 z-score	-1.13 z-score	-1.24 z-score	-1.1 z-score	-1.72 z-score	-1.02 z-score
GGAGTTTTCCT	1.88 z-score	-0.38 z-score	-0.329 z-score	0.312 z-score	-0.0971 z-score	-0.676 z-score	-0.581 z-score	0.446 z-score	0.304 z-score
GGAAGTATCCT	-0.066 z-score	-1.38 z-score	-0.457 z-score	-0.799 z-score	-0.877 z-score	-1.12 z-score	-0.866 z-score	-1.09 z-score	-0.681 z-score
CAGGGAGTCCT	0.0727 z-score	0.0337 z-score	-0.143 z-score	-0.336 z-score	-0.215 z-score	-0.201 z-score	-0.323 z-score	-0.383 z-score	-0.23 z-score
CGGTAACTCCC	1.08 z-score	0.598 z-score	1.03 z-score	0.774 z-score	0.795 z-score	0.459 z-score	1.02 z-score	0.555 z-score	0.833 z-score
GAGTGCGTCCT	-0.395 z-score	-1.33 z-score	-0.581 z-score	-0.981 z-score	-0.769 z-score	-0.991 z-score	-0.844 z-score	-1.14 z-score	-0.662 z-score
GGGAAGACCCT	0.871 z-score	0.365 z-score	1.66 z-score	1 z-score	1.17 z-score	0.374 z-score	1.01 z-score	0.481 z-score	1.03 z-score
CGAGTGCTCCT	-0.962 z-score	-2.12 z-score	-0.788 z-score	-1.11 z-score	-1.03 z-score	-1.37 z-score	-0.983 z-score	-1.63 z-score	-0.978 z-score
AGAGTAGCCCT	-0.721 z-score	-1.16 z-score	-0.729 z-score	-0.963 z-score	-0.869 z-score	-0.78 z-score	-0.814 z-score	-1.22 z-score	-0.688 z-score
AGAATGCTCCC	-0.506 z-score	-0.551 z-score	-0.418 z-score	-0.467 z-score	-0.621 z-score	-0.576 z-score	-0.823 z-score	-0.92 z-score	-0.456 z-score
GAGGGCTCCCC	-0.357 z-score	0.0285 z-score	-0.0309 z-score	0.109 z-score	-0.108 z-score	0.159 z-score	-0.218 z-score	0.253 z-score	0.154 z-score
CAGGTTGTCCT	-0.115 z-score	-0.869 z-score	-0.451 z-score	-0.774 z-score	-0.884 z-score	-0.961 z-score	-0.805 z-score	-1.05 z-score	-0.71 z-score
AGGTATTTCCC	2.88 z-score	0.816 z-score	2.74 z-score	1.5 z-score	2.11 z-score	1.27 z-score	1.85 z-score	1.43 z-score	2.34 z-score
CAATGGGCCCC	-0.62 z-score	-0.565 z-score	-0.242 z-score	-0.699 z-score	-0.472 z-score	-0.379 z-score	-0.185 z-score	-0.565 z-score	-0.638 z-score
